Results reported in PubChem BioAssay (NCI).
About 83,000 compounds went through this panel and 20% of them were active in at least one assay; those are over-represented in the sample as a whole.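 Treatment: one concentration, 48 hours, 96-well format. Scoring: percent growth, with anything below 10 considered active.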 A number with no mark means an inactive call. Calls of active or inactive are those of the source.

Tests used:
Experiment in all cases: NCI-60 one-dose screen, 48 h (100 = growth as untreated, 0 = no growth, -100 = all killed)
Details in all cases: 10 µM unless noted
SR leukemia = tested on: SR leukemia
RPMI-8226 leukemia = tested on: RPMI-8226 leukemia
OVCAR-8 ovarian = tested on: OVCAR-8 ovarian
OVCAR-5 ovarian = tested on: OVCAR-5 ovarian
OVCAR-4 ovarian = tested on: OVCAR-4 ovarian
SK-OV-3 ovarian = tested on: SK-OV-3 ovarian
IGROV1 ovarian = tested on: IGROV1 ovarian
OVCAR-3 ovarian = tested on: OVCAR-3 ovarian
HS 578T breast = tested on: HS 578T breast
NCI/ADR-RES ovarian = tested on: NCI/ADR-RES ovarian
T-47D breast = tested on: T-47D breast
BT-549 breast = tested on: BT-549 breast
MDA-MB-435 melanoma = tested on: MDA-MB-435 melanoma
SW-620 colon = tested on: SW-620 colon
MCF7 breast = tested on: MCF7 breast
HCT-116 colon = tested on: HCT-116 colon
HCC-2998 colon = tested on: HCC-2998 colon
KM12 colon = tested on: KM12 colon

| SMILES | growth (SR leukemia) | growth (RPMI-8226 leukemia) | growth (OVCAR-8 ovarian) | growth (OVCAR-5 ovarian) [%] | growth (OVCAR-4 ovarian) [%] | growth (SK-OV-3 ovarian) | growth (IGROV1 ovarian) | growth (OVCAR-3 ovarian) | growth (HS 578T breast) | growth (NCI/ADR-RES ovarian) | growth (T-47D breast) | growth (BT-549 breast) | growth (MDA-MB-435 melanoma) | growth (SW-620 colon) | growth (MCF7 breast) | growth (HCT-116 colon) | growth (HCC-2998 colon) | growth (KM12 colon) [%] |
| --- | --- | --- | --- | --- | --- | --- | --- | --- | --- | --- | --- | --- | --- | --- | --- | --- | --- | --- |
| COc1ccccc1N1CCN(C2=CC(=O)C(C)=C(C)C2=O)CC1 | 119% | 101% | 100% | 107 | 93.2 | 109% | 112% | 110% | 103% | 98.6% | 91.1% | 104% | 106% | 105% | 83.5% | 106% | 110% | – |
| O=C(CN1CCN(c2cc(=O)n(-c3ccccc3)c3ccccc23)CC1)Nc1ccc(F)cc1 | 76.4% | 61.5% | 71.2% | 101 | 22.7 | 78.6% | 60.1% | 71.8% | 88.7% | 64.3% | 30.2% | 59.1% | 65.4% | 91.6% | 37.9% | 58.7% | 94.4% | 72.9 |
| Nc1nc(N)c2c(n1)NC(c1ccc(Cl)cc1)CC(c1ccc(Nc3nc(NCCO)nc(N4CCOCC4)n3)cc1)=N2 (stereo not drawn) | 8.95% (active) | 38.9% | 72% | 96.7 | 93.8 | 103% | 78.8% | 73.2% | 65.9% | 97.3% | 74.8% | 71% | 81.7% | 79.4% | 41.9% | 57.3% | 108% | – |
| CS(=O)(=O)Nc1cc(-c2ccc3ncc(C#N)c(NCc4ccccc4F)c3c2)cnc1Cl | 3.57% (active) | -22% (active) | 7.93% (active) | 16.8 | 12.6 | -13.7% (active) | -29.1% (active) | 3.41% (active) | -22% (active) | 25% | 3.78% (active) | -8.8% (active) | 6.84% (active) | 8.38% (active) | 4.76% (active) | 4.1% (active) | -1.68% (active) | – |
| O=C1[C@H]2Cc3c([nH]c4ccccc34)[C@@H](c3c(Cl)cccc3Cl)N2C(=O)CN1C1CCN(CC2CCCCC2)CC1 | -0.0364% (active) | 66.2% | 99.6% | 97.8 | 101 | 109% | 53.2% | 67.9% | 73.5% | 91.8% | 94% | 96.5% | 101% | 65.8% | 51.9% | 35.5% | 85.3% | – |
| C=C(C=O)[C@@H]1CC[C@]2(COC(C)=O)CC[C@]3(C)C(CC[C@@H]4[C@@]5(C)CC[C@H](OC(C)=O)C(C)(C)[C@@H]5CC[C@]43C)[C@@H]12 (stereo partly drawn) | -25.8% (active) | -18.4% (active) | 15.3% | 15.1 | 16.2 | 50.3% | -32.8% (active) | -71.6% (active) | -11.6% (active) | 1.48% (active) | 4.4% (active) | 11.1% | -13.6% (active) | 0.204% (active) | -33.5% (active) | -58.4% (active) | -63% (active) | – |
| CC(=O)c1ccc(Nc2nc(SCC(C)C)nc(-c3ccc(F)cc3)c2C#N)cc1 | 102% | 118% | 101% | 113 | 115 | 114% | 111% | 115% | 122% | 110% | 106% | 110% | 111% | 110% | 114% | 108% | 119% | – |
| COc1ccc(NC(=O)CSc2nnc(-c3ccc4nc(-c5ccccc5)[nH]c4c3)o2)cc1 | 91.2% | 79.1% | 101% | 101 | 100 | 108% | 92.9% | 110% | 105% | 101% | 94.7% | 93.5% | 100% | 104% | 86.2% | 102% | 114% | 99.4 |
